Measurements as given in PubChem BioAssay (NCATS).
“And” between values parts separate entries of the source, which are not always exact repeats. Equal values may be shown once. Results filed as inconclusive are left out. Some structures have more than one record in an assay (separate samples or runs), and their calls can disagree. The source made the active and inactive calls. Unless noted, calls follow the shape of the dose curve; as a rule, active = well fitted curve in the direction sought with a large enough effect; inconclusive = small, poorly fitted or top-dose-only effect, or another doubt; inactive = no such curve, though single readings can be large; an effect the other way counts as inactive or inconclusive.

Tests used:
[1] = qHTS for compounds that reverse cellular toxicity of Amyloid beta (A-beta) peptide in yeast: LOPAC Validation Assay (AID 720559);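 also: plate controls were DMSO for no effect and equimolar ferric chloride plus clioquinol rescue for full effect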
Method in brief: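 Here, A-beta-toxic yeast grow with test compounds at 30 C for 48 hr before optical density at 600 nm is recorded; data are normalized against DMSO and the FeCl3-clioquinol control.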

[2] = qHTS for Activators of Parkin Expression: LOPAC Validation Assay (NLuc Reporter) (AID 720572)
Method in brief: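 NLuc signal, read 10 min after reagent and following a prior FLuc read, is normalized to DMSO (0) and positive controls (100%). Cells: neuronal Parkin-promoter coincidence reporter line; compounds tested 7-point, 24 h, 37 C, 5% CO2.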

[3] = qHTS for Activators of Parkin Expression: LOPAC Validation Assay (FLuc Reporter) (AID 720573)
Method in brief: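 Readout is FLuc luminescence from neuronal reporter cells (Parkin promoter, FLuc plus NLuc) after 24 h compound exposure in dose response. Values normalized to neutral DMSO and positive-control compounds.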

[4] = target: T1, Hexokinase-4 (Homo sapiens) + Glucokinase regulatory protein (Homo sapiens) (UniProt P35557+Q14397); assay: qHTS assay for inhibitors of recombinant human GCK-GKRP interaction: Diaphorase-coupled assay (AID 743205); also: potency is read from the fitted curve at half-maximal effect
Method in brief: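 Signal derives from resorufin generated by diaphorase, linked to GCK turnover of glucose (5 mM) and ATP (0.4 mM). Enzyme complex was added after a 20-minute compound preincubation and monitored for 30 minutes.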

[5] = target: T1, Hexokinase-4 (Homo sapiens) + Glucokinase regulatory protein (Homo sapiens); assay: qHTS assay for inhibitors of recombinant human GCK-GKRP interaction: ADP-Glo assay (AID 743206);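 also: plate controls were DMSO plus enzyme for no effect and no enzyme for full effect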
Method in brief: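 Pin-transferred compounds meet a 15 nM GST-GCK/15 nM FLAG-GKRP/2 uM S6P mix (dispense concentrations). ATP is then added to 0.4 mM final with 5 mM glucose, and the reaction runs 60 min at room temperature. ADP is quantified luminescently.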

[6] = target: T1, Hexokinase-4 (Homo sapiens) + Glucokinase regulatory protein (Homo sapiens); assay: qHTS assay for inhibitors of recombinant human GCK-GKRP interaction: HTRF assay (AID 743207);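 also: 0% = DMSO with GCK present and -100% = DMSO wells lacking GCK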
Method in brief: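 Titration screening format: recombinant GST-GCK and FLAG-GKRP at 5 nM, S6P at 2 uM, labelled anti-tag antibodies, 60 min at RT, dual-wavelength HTRF readout.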

[7] = qHTS Assay for Identifying Gametocytocidal Compounds (AID 743244); also: potency is read from the fitted curve at half-maximal effect;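 as to max response: % is scaled to controls: 0 for no effect and ±100 for the full control effect; actives lower the fluorescent signal which means gametocytes are killed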; conditions: P. falciparum 3D7 stage III-V gametocytes, alamarBlue, 72 h; max response: hits give low values
Method in brief: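 In this qHTS viability screen, late-stage 3D7 gametocytes are incubated with compound for 72 h, then with alamarBlue for 24 h; reduced resorufin fluorescence marks killing.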

[8] = qHTS assay for small molecule agonists of the antioxidant response element (ARE) signaling pathway measured by Nrf2-dependant transcriptional activity - cell viability counter screen (AID 720653; active = well fitted curve in the direction sought with a large enough effect in the repeat runs; an effect the other way counts as inactive or inconclusive; also: potency is read from the fitted curve at half-maximal effect; as to max response: % is scaled to controls: 0 for no effect and ±100 for the full control effect); conditions: ARE-bla HepG2 viability, CellTiter-Glo ATP luminescence, 16 h; max response: hits give low values
Method in brief: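 ARE-bla HepG2 cells treated with compounds for 16 h at 37C; this counter screen measures viability as intracellular ATP by CellTiter-Glo luminescence after 30 min at room temperature.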

[9] = qHTS assay for cell viability of HEK293 cells (AID 743288); conditions: ATP luminescence (CellTiter-Glo), 18 h; max response: hits give low values; also: nearly all actives have a fitted effect of over 50% in size; also: potency is read from the fitted curve at half-maximal effect; as to max response: % is scaled to controls: 0 for no effect and ±100 for the full control effect
Method in brief: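 HEK293, 18 h, 37 C, ATP luminescence. Cells at 2,000/well were allowed at least 5 h to settle before dosing; CellTiter-Glo developed 30 min at RT.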

[10] = qHTS assay for cell viability of the p53RE-bla HCT-116 cell line (AID 743292); also: nearly all actives have a fitted effect of over 55% in size; also: potency is read from the fitted curve at half-maximal effect
Method in brief: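 Compound-exposed HCT-116 (p53RE-bla) cells, 4,000 per well, were kept 16 h at 37 C following a 5 h preincubation. Cell number was estimated from total ATP by CellTiter-Glo luminescence read after 30 min at room temperature.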

[11] = qHTS assay for small molecule agonists of the antioxidant response element (ARE) signaling pathway measured by Nrf2-dependant transcriptional activity (AID 720636; active = well fitted curve in the direction sought with a large enough effect in the repeat runs; an effect the other way counts as inactive or inconclusive; also: potency is read from the fitted curve at half-maximal effect)
Method in brief: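 Attachment 6 hr at 37 C, then compound versus DMSO vehicle for 16 hr in ARE-luc HepG2 cells (1% dialyzed FBS); luminescence recorded 30 min after ONE-Glo addition at room temperature.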

[12] = qHTS assay for small molecule antagonists of the retinoid-related orphan receptor gamma (ROR-gamma) signaling pathway - cell viability counter screen (AID 720652; active = well fitted curve in the direction sought with a large enough effect in the repeat runs; an effect the other way counts as inactive or inconclusive;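 also: compound exposure lasted 16 hr before ATP read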; also: potency is read from the fitted curve at half-maximal effect)
Method in brief: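 Steps: seed CHO cells bearing TET-inducible ROR and ROR response element-luciferase; rest 5 hr at 37 C; add compound, then doxycycline; incubate 16 hr; add CellTiter-Glo and read luminescence as ATP-based viability.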

T1 sequence (P35557 whole entry, looked up): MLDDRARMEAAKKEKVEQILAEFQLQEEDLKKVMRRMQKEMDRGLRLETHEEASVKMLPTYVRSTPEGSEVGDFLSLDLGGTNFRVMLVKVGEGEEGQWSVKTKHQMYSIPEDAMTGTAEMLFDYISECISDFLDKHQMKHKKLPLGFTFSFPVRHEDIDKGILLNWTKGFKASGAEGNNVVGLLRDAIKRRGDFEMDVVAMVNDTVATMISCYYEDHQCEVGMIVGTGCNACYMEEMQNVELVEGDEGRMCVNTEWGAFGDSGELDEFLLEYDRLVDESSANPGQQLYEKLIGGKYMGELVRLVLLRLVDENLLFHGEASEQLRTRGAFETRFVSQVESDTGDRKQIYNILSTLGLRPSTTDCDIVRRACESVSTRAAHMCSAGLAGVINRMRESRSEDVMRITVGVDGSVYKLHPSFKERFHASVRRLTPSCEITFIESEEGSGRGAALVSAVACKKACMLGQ
T1 sequence (Q14397 whole entry, looked up): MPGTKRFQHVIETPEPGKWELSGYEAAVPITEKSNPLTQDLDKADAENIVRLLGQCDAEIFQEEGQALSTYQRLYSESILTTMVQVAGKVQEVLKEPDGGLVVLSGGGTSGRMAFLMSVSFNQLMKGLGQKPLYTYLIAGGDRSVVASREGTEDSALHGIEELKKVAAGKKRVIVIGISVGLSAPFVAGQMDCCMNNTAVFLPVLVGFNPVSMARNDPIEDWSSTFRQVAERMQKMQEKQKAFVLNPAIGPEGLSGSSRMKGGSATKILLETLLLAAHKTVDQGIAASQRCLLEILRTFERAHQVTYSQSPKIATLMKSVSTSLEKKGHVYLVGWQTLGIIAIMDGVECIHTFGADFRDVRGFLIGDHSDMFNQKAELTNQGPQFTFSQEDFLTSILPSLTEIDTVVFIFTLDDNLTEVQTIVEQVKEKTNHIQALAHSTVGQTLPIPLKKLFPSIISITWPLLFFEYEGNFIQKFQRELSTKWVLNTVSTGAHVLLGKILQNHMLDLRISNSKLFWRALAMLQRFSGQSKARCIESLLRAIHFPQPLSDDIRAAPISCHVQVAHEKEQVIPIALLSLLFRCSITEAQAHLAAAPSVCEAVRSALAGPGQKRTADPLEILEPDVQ

CCCN(CCC)CCc1c[nH]c2ccc(C(N)=O)cc12
inactive: outcome [1] | Potency [2] | outcome [3] | Potency [4] | outcome [5] | outcome [6] | max response [7] -3.58%

C[C@@H]1O[C@H](C[N+](C)(C)C)CS1
inactive: outcome [1] | Potency [2] | outcome [3] | Potency [4] | outcome [5] | outcome [6] | max response [7] 20.1%

O=c1c2ccccc2[se]n1-c1ccccc1
inactive: outcome [1] | Potency [2] | outcome [3] | outcome [5] | outcome [6]
active: Potency [4] 14.1 µM

O=C(O)c1cc[c]([Hg][Cl])cc1
inactive: outcome [1] | Potency [2] | outcome [3] | max response [8] 8.27% | Potency [4] | outcome [5] | outcome [6] | max response [7] 33.9% | max response [9] -11.9% | Potency [10]

O=C1C[C@@H]2OCC=C3CN4CC[C@]56c7ccccc7N1[C@H]5[C@H]2[C@H]3C[C@H]46
inactive: Potency [11] | max response [8] -11.2% | max response [7] 1.95% | max response [9] -21.9% | Potency [10]

O=[N+]([O-])c1ccc(F)c([N+](=O)[O-])c1
active: Potency [12] 59.6 µM
inactive: Potency [11] | max response [8] -6.71% | Potency [10]

CCCSP(=O)(OCC)SCCC
inactive: Potency [11] | max response [8] -15.9% | max response [7] -10.7% | max response [9] -0.31% | Potency [10]

O=[N+]([O-])c1ccccc1
inactive: Potency [11] | Potency [12] | max response [8] -3.95% and -3.49% | max response [7] 18.1% | max response [9] -0.844% and 8.43% | Potency [10]

C=CCN=C=S
inactive: Potency [11] | max response [8] 9.92% | max response [7] -13.2% | max response [9] -7.74% | Potency [10]

ClCC1CO1 (stereo not given)
inactive: Potency [11] | Potency [12] | max response [8] -2.98% | max response [7] 11.4% | max response [9] 3.04% | Potency [10]

[Cl-].[Cl-].[Hg+2]
active: Potency [11] 21.1 µM | Potency [12] 1.68 µM | Potency [9] 44.7 µM
inactive: max response [8] -13.5% | Potency [10]

ClC(Cl)(Cl)Cl
inactive: Potency [11] | Potency [12] | max response [8] 14.9% and -6.99% | max response [9] -6.99% and 5.96% | Potency [10]

COC1=CC(=O)O[C@@H](/C=C/c2ccccc2)C1
inactive: Potency [11] | Potency [12] | max response [8] 4.02% | max response [9] -13.6% | Potency [10]

CCCCCl
inactive: Potency [11] | Potency [12] | max response [8] -3.38% | max response [7] 3.57% | max response [9] -0.598% | Potency [10]

O=C1CCO1
inactive: Potency [11] | Potency [12] | max response [8] 5.4% | max response [7] 11.4% | max response [9] 5.83% | Potency [10]

[O]=[Cd]
inactive: Potency [11] | Potency [12] | max response [8] -0.962% | max response [7] 2.29% | max response [9] 3.33% | Potency [10]

O=Cc1ccco1
inactive: Potency [11] | Potency [12] | max response [8] -4.31% | max response [7] 5.14% | max response [9] 6.18% | Potency [10]

N#CN
inactive: Potency [11] | max response [8] -18.5% | max response [7] 10.9% | max response [9] -11.1% | Potency [10]

CC(C)(C)c1cc(O)ccc1O
inactive: Potency [12] | max response [8] 21.5% and -0.658% and -3.53% | max response [9] -11% and 8.59% and 5.79% | Potency [10]
active: Potency [7] 31.6 µM and 3.55 µM

CCOP(=O)(OCC)O/C(=C/Cl)c1ccc(Cl)cc1Cl
inactive: Potency [11] | max response [8] -18.8% and -8.15% | max response [9] -28.5% and -27.3% | Potency [10]

O=C/C=C/c1ccccc1
inactive: Potency [12] | max response [8] 12.8% and -6.35% | max response [9] -23.6% | Potency [10]

CC[C@H](C)[C@H]1O[C@]2(C=C[C@@H]1C)C[C@@H]1C[C@@H](C/C=C(\C)[C@@H](O[C@H]3C[C@H](OC)[C@@H](O[C@H]4C[C@H](OC)[C@@H](O)[C@H](C)O4)[C@H](C)O3)[C@@H](C)/C=C/C=C3\CO[C@@H]4[C@H](O)C(C)=C[C@@H](C(=O)O1)[C@]34O)O2
inactive: Potency [11] | max response [7] -7.27%
active: Potency [8] 39.8 µM

COc1ccc2c(c1OC)C(=O)OC2C1c2cc3c(cc2CCN1C)OCO3 (stereo not given)
inactive: Potency [11] | Potency [12] | max response [8] -15.1% | max response [9] -5.26% | Potency [10]

CCCCCCCCOC(=O)c1ccccc1C(=O)OCCCCCCCC
inactive: Potency [11] | max response [8] -5.46% and -4.31% | max response [7] -1.95% | max response [9] -2.74% and -18% | Potency [10]

Clc1ccccc1Cl
inactive: Potency [11] | Potency [12] | max response [8] 1.42% | max response [7] 10.6% | max response [9] 2.94% | Potency [10]

[O]=[Cr](=[O])([OH])[O][Cr](=[O])(=[O])[OH]
inactive: Potency [11] | max response [8] -23.9%
active: Potency [12] 11.9 µM | Potency [9] 39.8 µM and 15.8 µM | Potency [10] 31.6 µM and 25.1 µM and 22.4 µM

O=C1C2CC=CCC2C(=O)N1SC(Cl)(Cl)Cl (stereo not given)
inactive: Potency [11] | max response [8] -23.3% | max response [7] -3.19% | Potency [10]
active: Potency [12] 29.8 µM | Potency [8] 28.2 µM | Potency [9] 10 µM

S=C=S
inactive: Potency [11] | Potency [12] | max response [8] -6.45% | max response [7] -5.35% | max response [9] -4.58% | Potency [10]
